“And” between values parts separate entries of the source, which are not always exact repeats. Identical values can stand only once.

Activity (protection/inhibition) data for three compounds are collected here from PubChem BioAssay AID651871 (Sanford-Burnham Center for Chemical Genomics, 2012).

The test system of the test is HL-1. The experiment in a line: protection of cardiomyocytes from stress damage, SAR follow-up, cell-based, panel, H9c2 and HL-1, ATP luminescence, set 2 (AID 651871).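 Note: cells exposed to stressor for 2 h before ATP readout; reference of the scale not given here.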 The conditions noted are these: H9c2/HL-1 cardiomyocytes, 2-deoxyglucose stress, with 2-deoxyglucose, run 3, at 79 µM (top of the series).
For `CCOC(=O)c1cccc(NC(=O)CNC(=O)c2cc(-c3cc(OC)c(OC)c(OC)c3)nc3ccccc23)c1`, the activity (protection/inhibition) was 95.7%.
With `COc1ccc2nc(-c3cc(OC)c(OC)c(OC)c3)cc(C(=O)NCC(=O)Nc3ccc(C(C)=O)cc3)c2c1`, the activity (protection/inhibition) was determined as 38.8%.
For `COc1ccc2c(c1OC)C(=O)N1c3ccccc3C(=O)N(Cc3cccc(Cl)c3Cl)C21` (stereo not drawn) the value was 35.1% and -7.14%.
